Laboratory results from publication PMC4336329 (PLoS ONE, 2015).
In all, about 310,000 compounds went through this assay and about 14,000 (4.5%) showed an effect of 50% or more. Effects have a minus sign here. Shown is part of a subset that was picked to be rich in strong results.

Biological target: human ether-à-go-go-related gene (hERG) potassium channel (human, UniProt Q12809)
Test: primary screen, population patch clamp on CHO cells stably expressing hERG; higher = less effect of the substance
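Note: peak tail current of the secondary pulse compared with the same well before compound.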

human ether-à-go-go-related gene (hERG) potassium channel, sequence (Q12809 whole entry, looked up): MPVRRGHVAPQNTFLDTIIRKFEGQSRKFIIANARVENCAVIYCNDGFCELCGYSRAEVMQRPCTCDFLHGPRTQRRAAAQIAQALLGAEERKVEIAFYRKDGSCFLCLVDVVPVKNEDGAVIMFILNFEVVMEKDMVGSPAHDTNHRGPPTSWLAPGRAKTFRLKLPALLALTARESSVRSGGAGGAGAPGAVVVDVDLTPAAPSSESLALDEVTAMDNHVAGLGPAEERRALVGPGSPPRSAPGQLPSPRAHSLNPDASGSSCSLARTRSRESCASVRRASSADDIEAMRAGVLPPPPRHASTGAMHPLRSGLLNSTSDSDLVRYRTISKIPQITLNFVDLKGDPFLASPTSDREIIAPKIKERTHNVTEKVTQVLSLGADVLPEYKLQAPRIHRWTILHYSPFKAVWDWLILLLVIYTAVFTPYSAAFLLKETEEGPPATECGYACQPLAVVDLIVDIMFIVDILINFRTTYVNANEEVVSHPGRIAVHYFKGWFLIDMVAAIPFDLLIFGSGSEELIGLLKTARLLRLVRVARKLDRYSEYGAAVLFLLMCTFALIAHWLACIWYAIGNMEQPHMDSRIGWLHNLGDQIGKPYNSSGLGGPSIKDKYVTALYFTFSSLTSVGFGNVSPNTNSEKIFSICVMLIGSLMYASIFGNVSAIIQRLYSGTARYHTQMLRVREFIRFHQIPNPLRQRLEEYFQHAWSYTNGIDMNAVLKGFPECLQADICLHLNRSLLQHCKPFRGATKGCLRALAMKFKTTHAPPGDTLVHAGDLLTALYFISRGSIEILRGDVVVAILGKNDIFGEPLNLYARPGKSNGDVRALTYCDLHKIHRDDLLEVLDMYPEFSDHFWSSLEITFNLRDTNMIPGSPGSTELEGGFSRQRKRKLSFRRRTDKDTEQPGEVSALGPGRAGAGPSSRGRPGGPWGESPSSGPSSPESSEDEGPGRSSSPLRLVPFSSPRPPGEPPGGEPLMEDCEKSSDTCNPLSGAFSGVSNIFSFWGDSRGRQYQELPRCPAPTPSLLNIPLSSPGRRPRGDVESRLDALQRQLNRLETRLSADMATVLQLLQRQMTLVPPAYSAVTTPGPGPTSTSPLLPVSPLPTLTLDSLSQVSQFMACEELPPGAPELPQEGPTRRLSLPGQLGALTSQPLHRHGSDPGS

Structure (SMILES)	hERG current change (%, negative = inhibition) at 10uM [%]
Cc1ccccc1NC(=O)NCc1ccc2c(c1)OCO2	11.6
COc1cc2cc(CN(C(=O)Nc3ccccc3)C3CCCC3)c(=O)[nH]c2cc1OC	-44.2
O=C(C1=C[C@H](c2ccccc2)C[C@H](OCc2ccc(CO)cc2)O1)N1CCN(Cc2ccccc2)CC1	-41.2
COc1cc(N)ccc1NC(=O)c1cc2ccccc2o1	13.1
O=C(NCc1ccco1)c1cc(-c2cccnc2)nc2ccc(Cl)cc12	-36.3
CC(C(=O)Nc1nccs1)N1C(=O)c2ccccc2S1(=O)=O (stereo not drawn)	11.5
O=C(O)c1cc([N+](=O)[O-])ccc1N1CCC(Cc2ccccc2)CC1	-4.42
Cc1ccc(N2C(=O)C(NC(=O)c3ccccc3F)(C(F)(F)F)C3=C2CC(C)(C)CC3=O)cc1 (stereo not drawn)	6.43
OC1CCCN(CC(O)COC(c2ccccc2)c2ccccc2)C1 (stereo not drawn)	-18
Cc1ccc(OC(=O)CCS(=O)(=O)c2ccc(C)cc2)cc1	-24.4
Cc1ccc2c(c1)N(Cc1cccc(C#N)c1)C=NS2(=O)=O	9.38
NC(N)=Nc1nc(-c2ccccc2)c2cc(F)ccc2n1	-66.2
COc1ccccc1C(=O)NCCC(=O)Nc1nc2ccccc2[nH]1	-12.6
CCOCCn1c(CN2CCN(C)CC2)nc2c1c(=O)n(C)c(=O)n2C	3.97
COC(=O)Cn1c(=O)c(=O)n(CC(=O)OC)c2ccccc21	22.7
CCOc1ccc(NC(=O)/C=C/c2ccccc2)c([N+](=O)[O-])c1	-5.94
CCN1CCCC1CN(Cc1cc2ccc(C)cc2[nH]c1=O)C(=S)Nc1ccc(F)cc1 (stereo not drawn)	-78.5
O=[N+]([O-])CC(=Nc1ccc(Cl)cc1)N/N=C\c1oc(O)c2ccccc12	5.58
Cc1ccc(C)c(S(=O)(=O)N2CCN(C(=O)Cn3c(C(F)(F)F)nc4ccccc43)CC2)c1	-1.16
Cc1ccc(C(CNS(=O)(=O)c2ccc(F)cc2C)N2CCN(C)CC2)cc1 (stereo not drawn)	-57
CC(=O)Nc1ccc(NC(=O)CSc2nnc(-c3cccs3)n2N)cc1	1.15
Cc1cc(NC(=O)CSc2ccc3nnc(-c4ccccn4)n3n2)no1	-6.72
O=C(NC(=S)N1CCN(c2ccc([N+](=O)[O-])cc2)CC1)c1ccccc1Cl	-39.8

Structure (SMILES)	hERG current change (%, negative = inhibition) at 10uM [%]
CCN1CCN(c2ccc(S(=O)(=O)N3CCCCC3)cc2NC(=O)c2ccc([N+](=O)[O-])s2)CC1	-80.6
COc1cc(OC)cc(C(=O)NC2CCN(CCCOc3ccccc3)CC2)c1	-70.2
CCN(CC)CCCN=C1N[C@@H](c2ccccc2)C(C(=O)OC)=C(C)N1CC	14.6
CC1CCCCN1C(=O)NC1CC(=O)N(c2ccc3c(c2)OCCO3)C1 (stereo not drawn)	5.7
O=C(O)CCn1cc(/C=C2\NC(=S)N(c3ccccc3)C2=O)c(-c2ccc(Br)cc2)n1	30.1
Cc1ccc(NC(=O)CN2CCN(C(=O)c3ccco3)CC2)cc1	-3.01
COc1ccc(Nc2ccc([N+](=O)[O-])cc2[N+](=O)[O-])cc1	-32.5
COc1ccc(-c2ccc(C(=O)C3CC3)cc2)cc1	14.7
NC(=O)C1(N2CCCCC2)CCN(C(=O)c2cccn3c(=O)c4cc(Cl)ccc4nc23)CC1	-30.1
Cl.O=C(CCN1CCN(CCO)CC1)Nc1ccc(C2CCCC2)cc1	-43
COc1ccc(OC)c(CNC(=O)C(C)n2nc(C)c3c(C)n(-c4ccccc4)nc3c2=O)c1 (stereo not drawn)	-7.41
O=C(c1ccccc1)C1CN(c2ccccc2)CC1c1ccc(Cl)cc1 (stereo not drawn)	27.1
Cc1sc2nc(CSc3ccccc3)nc(NCCN(C)C)c2c1C	-72.2
CC1=C(C(=O)OC2CCC(C)CC2)C(c2ccc(O)c([N+](=O)[O-])c2)NC(=O)N1 (stereo not drawn)	-0.635
Cc1ccc(OCCSc2nc3ccccc3n2CCC(=O)O)cc1	9.74
Cc1cc(/C=C(\C#N)C(=O)NC2CCCCCC2)c(C)[nH]1	9.54
CCN(CC)S(=O)(=O)c1ccc2c(c1)nc(SCC(=O)NC1CC1)n2-c1ccccc1OC	-56.2
Cn1nccc1C(=O)Nc1ccn(C23CC4CC(CC(C4)C2)C3)n1	-11.6
CCn1c(SCC(N)=O)nnc1-c1ccc2c(c1)OCO2	-0.333
Cc1cccc(OCC(=O)Nc2ccc3c(c2)nc(CN2CCCCC2)n3C)c1.Cl	-25.3
O=C(CCN1C(=O)c2ccccc2C1=O)N1CCN(Cc2ccc(Cl)cc2Cl)CC1	-53.4
Cn1c(=O)[nH]c(=O)c2c1nc(N1CCN(CCO)CC1)n2Cc1ccccc1Cl	-6.38
CC(=O)c1c(N2CCN(c3ccccn3)CC2)nc(=S)n(-c2ccccc2)c1C	-32.3

Structure (SMILES)	hERG current change (%, negative = inhibition) at 10uM [%]
CC(=O)c1c(C)[n+]([O-])c2ccc3c(non3O)c12	13.6
N#Cc1ccc(Oc2ccc(C(F)(F)F)cc2NC(=O)c2ccc(F)cc2)cc1	-70.2
CCOC(=O)N1CCN(CC(O)COc2c(C)cccc2C)CC1.Cl (stereo not drawn)	-15.7
OCc1csc(=Nc2ccccc2)n1-c1ccccc1	0.29
COc1ccc(N2CCOCC2)c(NC(=O)c2ccco2)c1	-73.1
CC(C)(C)c1cc(C(F)(F)F)c(C#N)c(=O)[nH]1	25
c1coc(CNc2nc3ccccc3n2CCN2CCOCC2)c1	-33.2
COC(=O)c1sc(N2C(=O)C(O)=C(C(=O)c3ccc(C)o3)C2c2ccco2)nc1C (stereo not drawn)	-4.73
COc1ccc(C(=O)N2CCN(CCNC(=O)C(=O)Nc3ccc(Br)cc3)CC2)cc1	-80
COc1ccc(N(C(=O)c2snc(C(N)=O)c2N)C(C(=O)NC2CCCC2)c2ccc(OC)c(OC)c2)cc1 (stereo not drawn)	10.9
CCOC(=O)n1c(=O)[nH]c2ccc(Br)cc21	2.18
COC(=O)C1=C(c2ccc(OC(F)(F)F)cc2)C[C@@H]2CC[C@H]1N2C(=O)NCCOc1ccc(OC)cc1	-26.3
C[C@@H](NC(=O)c1nc[nH]c1C(=O)NC1CCN(C(=O)OC(C)(C)C)CC1)c1ccccc1	-14.4
CCC(=O)c1c[nH]c(C(=O)NCCCn2ccnc2)c1	9.18
CC(=O)Nc1ccc(S(=O)(=O)NC(C)C(=O)NCCc2ccc(F)cc2)cc1 (stereo not drawn)	11.3
CCN1CCCC1CNCC(O)COc1ccc(C(C)(C)C)cc1C.O=C(O)C(=O)O (stereo not drawn)	-54.4
Cc1ccc(Cl)c(OCC(=O)Nc2ccccc2C(=O)NC2CC2)c1	3.5
COc1ccc(-c2coc3cc(O)ccc3c2=O)cc1	-5.05
C#CC[N+]1(CC#Cc2ccc(C)cc2)CCCCC1.[Br-]	4.84
O=C(NCc1nnc(SCC(=O)N2CCN(c3ccccc3)CC2)o1)c1ccc(F)cc1	-5.96
O=C(O)c1c2c(nc3ccccc13)CCCCC2	15.8
Cc1ccc(N(C(=O)CCC(=O)Nc2ccccn2)C(C(=O)NC(C)C)c2ccc(F)cc2)cc1 (stereo not drawn)	21.4
Cc1ccc(S(=O)(=O)NCCC(=O)NNC(=O)COc2ccccc2Cl)cc1C	-1.77

Structure (SMILES)	hERG current change (%, negative = inhibition) at 10uM [%]
CC(C)CCN(C(=O)Nc1ccc(Cl)cc1)C1CCN(C(C)C)CC1	-72.1
O=C(CN1CCCCC1)Nc1ccc(N2CCCCCC2)cc1.O=C(O)C(=O)O	-88.7
O=C(Nc1ccccc1)c1nccn1Cc1ccc(F)cc1	-10.9
COc1ccc(N(CC(O)CN2C(=O)NC(C)(C)C2=O)S(=O)(=O)c2ccc(C)cc2)cc1 (stereo not drawn)	-11.6
CCC(C)NS(=O)(=O)c1cccs1 (stereo not drawn)	7.86
Clc1ccccc1-c1nnc(-c2ccccc2Cl)o1	-2.56
CCOC(=O)C1CCN(Cc2ccccc2C)CC1	0.665
Cc1cccc(-n2[nH]c3c4c(ccc3c2=O)C(=O)c2ccccc2C4=O)c1	4.95
COc1cccc(-c2nc(-c3ccccn3)no2)c1OC	0.968
C=CCNC(=O)CN1CCC(c2nc3ccccc3[nH]2)CC1	7.7
CCCCN1C(=O)C(=O)N(CC(=O)N2N=C3/C(=C/c4ccco4)CCCC3C2c2ccco2)C1=O (stereo not drawn)	-75
CCOC(=O)N1N=C(c2ccccc2)CC1(O)C(C)(F)F (stereo not drawn)	12.1
COc1ccc(-c2cc(C(F)(F)F)n3nc(C(=O)N4CCN5CCCC5C4)cc3n2)cc1OC (stereo not drawn)	-64.4
N#Cc1ccccc1OCc1nnc(-c2ccccc2Br)o1	14.1
CCOC(=O)c1ccc(NC(=O)c2nc[nH]c2C(=O)N2CCc3ccccc3C2)cc1	0.122
CCOC(=O)C1(CCCc2ccccc2)CCN(C(=O)CCN2CCCCC2=O)CC1	-62.8
CCOC(=O)N1CCN(C(=O)c2ccccc2N(Cc2ccccc2)S(=O)(=O)c2ccc(OC)cc2)CC1	-26.3
O=C(c1ccco1)N1CCN(c2ncnc3scc(-c4ccc(F)cc4)c23)CC1	-70.2
O=c1[nH]n2cc(-n3cc([N+](=O)[O-])cn3)cnc2c1Br	10.6
CCC(C)C(NC(=O)C1CCC(C)CC1)C(=O)NC(C(=O)OC)C(C)C (stereo not drawn)	-0.903
CCN(CC)CCn1c(-c2ccc(C)cc2)nc(=S)c2c1CC(C)(C)OC2	-0.55
